Compounds with a hit are over-represented: about 3.7% of the library has one in this group of screens.
tim10-1 inh – tim10-1 yeast growth inhibition | inhibition, % at 20 µM | S. cerevisiae tim10-1 ts strain growth, BacTiter-Glo, 24 h | 330,000 compounds, 2.2% hits;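 active = inhibition of at least 40%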;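 note: mutant grown at 25 °C; 0% = DMSO wells with yeast and 100% = wells holding no yeast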
tim23-1 inh – tim23-1 yeast growth inhibition; 330,000 compounds, 1.3% hits; inhibition, % at 20 µM; S. cerevisiae tim23-1 growth, BacTiter-Glo luminescence, 24 h;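 active = growth inhibition of the mutant yeast at or above 50%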;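 note: temperature-sensitive mutant grown at 25 °C; plate controls were DMSO-treated mutant yeast for no effect and medium wells lacking yeast for full effect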
PfHsp90 set2 – growth inhibition of yeast expressing Plasmodium Hsp90 | AID 504621 | inhibition, % at 9.4 µM | S. cerevisiae expressing PfHsp90, BacTiter-Glo ATP, 48 h; yeast lacking PDR1 and PDR3 efflux regulators | 310,000 compounds, 0.32% hits;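 active = every replicate shows inhibition above about 80%, whatever the replicate mean, limit read from the data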;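 note: 0% = DMSO neutral controls and 100% = 20 µM radicicol positive controls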
Rce1 inhib – inhibitors of yeast Ras-converting enzyme | yeast membranes, quenched prenylated peptide cleavage fluorescence | calls only | 290,000 compounds, 0.27% hits | AID 2563;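 active = fall in fluorescence gain of 50% or more versus controls, with final raw signal at or below 3038400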;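 note: plate controls were neutral control wells for no effect and wells lacking membranes for full effect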
Target sequence (Q03530 whole entry, looked up): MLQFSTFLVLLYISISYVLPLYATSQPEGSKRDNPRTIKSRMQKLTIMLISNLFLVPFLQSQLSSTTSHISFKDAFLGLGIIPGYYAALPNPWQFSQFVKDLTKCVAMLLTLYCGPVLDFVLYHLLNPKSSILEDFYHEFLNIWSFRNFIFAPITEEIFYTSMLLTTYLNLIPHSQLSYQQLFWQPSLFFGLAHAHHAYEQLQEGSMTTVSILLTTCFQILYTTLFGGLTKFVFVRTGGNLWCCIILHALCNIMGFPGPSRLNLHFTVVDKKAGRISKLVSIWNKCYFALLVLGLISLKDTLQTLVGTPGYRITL
TIM10 inh – growth inhibitors of TIM10 yeast strain. 330,000 compounds, 1.4% hits. inhibition, % at 10 µM. S. cerevisiae TIM10 strain growth, BacTiter-Glo luminescence, 24 h;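 active = inhibition of 40% or more at the single tested concentration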;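 note: wild-type TIM10 isogenic control strain grown at permissive 25 °C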
tim10-1 confirm – tim10-1 yeast growth inhibition, confirmed; S. cerevisiae tim10-1 ts strain growth, BacTiter-Glo, 24 h; 7,400 compounds, 56% hits; AID 463213; shares compounds with tim10-1 inh; inhibition, % at 20 µM;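 active = inhibition of yeast growth at or above a set limit in either of two repeat tests at 20 µM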;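 note: tim10-1 mutant grown at permissive 25 °C to find synthetic lethal compounds; 0% = DMSO yeast wells and 100% = medium wells without yeast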
tim10 confirm – TIM10 yeast growth inhibition, confirmed | shares compounds with TIM10 inh | S. cerevisiae tim10 strain growth, BacTiter-Glo luminescence, 24 h | inhibition, % at 10 µM | 4,600 compounds, 63% hits;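 active = inhibition of yeast growth at or above a set limit in either of two replicates at 10 µM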;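 note: this counterscreen used the strain with wild-type TIM10; 0% = yeast with DMSO and 100% = medium wells lacking yeast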
Active calls of the source: *; i = inactive; ? = inconclusive; . = no result given; + = active, no number.

SMILES	tim10-1 inh	tim23-1 inh	PfHsp90 set2	Rce1 inhib	TIM10 inh	tim10-1 confirm	tim10 confirm
COc1cc(OC)c2c(O)c3c(c(-c4c5c(c(O)c6c(OC)cc(OC)cc46)CO[C@@H](C)[C@H]5O)c2c1)[C@H](O)[C@H](C)OC3	28	13	-34	i	6	.	.
CCN(CC)S(=O)(=O)c1ccc(C(=O)NC2=NCCS2)cc1	-22	1	12	i	3	.	.
CN(CCO)c1cc(Sc2nc3ccccc3s2)c2nonc2c1[N+](=O)[O-]	41*	14	6	i	53*	39*	26*
C=CCn1c(O)c(N=Nc2ccccc2)c2ccccc21	-10	7	5	.	4	.	.
O=C(c1ccc(F)cc1)C(CN1CCOCC1)c1ccccc1 (configuration not stated)	53*	49	-10	i	57*	36*	64*
O=C(Nc1ccccc1N1CCN(C(=O)c2ccc(Cl)cc2)CC1)c1cccc([N+](=O)[O-])c1	42*	32	17	i	20	13	.
O=S(=O)(Nc1ccccc1)c1ccc(F)cc1	6	11	71	i	1	.	.
COc1cccc2oc(-c3ccco3)cc(=O)c12	45*	41	-12	i	47*	26	40*
Cc1ccc(-c2[nH]nc(N)c2N=Nc2ccccc2C)cc1	56*	20	-6	i	45*	0	46*
CC(C)n1c(CSCc2ccc(Cl)cc2Cl)n[nH]c1=S	49*	40	-2	i	41*	24	49*
COc1cc(NC(=O)C(C)Oc2ccccc2)c(OC)cc1NC(=O)c1ccccc1 (configuration not stated)	20	28	-2	i	-4	.	.
C/C(=N\OCC(=O)NC12CC3CC(CC(C3)C1)C2)c1cc2ccccc2o1	45*	19	-17	i	40*	22	36*
O=C(CN1C(=O)NC2(CCOc3ccccc32)C1=O)Nc1ccc(Br)cc1F (configuration not stated)	6	20	.	.	4	.	.
CC1(C)Cc2c(ccc3ccccc23)C(=O)N1	7	13	?	i	11	.	.
CCO[C@@H]1OC(C(=O)N2CCN(Cc3ccccc3)CC2)=C[C@H](c2csc3ccccc23)[C@H]1CCCO	24	30	16	i	7	.	.
Cc1ccc(OCc2cc(C(=O)N3CC4C[C@@H]5CC3C[C@H](C4)C5)no2)cc1C	13	30	9	i	9	.	.
O=C1NC(c2ccccc2Cl)Nc2ccccc21 (configuration not stated)	18	8	11	i	9	.	.
CCOc1cc(C)nc(N2CCN(C3CCCCC3)CC2)n1	-7	0	5	i	-5	.	.
CC(C)NC(=S)N/N=C/c1ccc(C(C)(C)C)cc1	41*	37	-49	i	44*	8	45*
O=c1c2ccccc2sn1-c1ccccc1	86*	32	88*	i	58*	51*	97*
COc1ccccc1-n1c(SCC(=O)NC2CCS(=O)(=O)C2)nc2cc([N+](=O)[O-])ccc21 (configuration not stated)	10	3	-23	i	7	.	.
COc1ccc(C(=O)n2nnc3ccccc32)cc1Br	52*	40	-5	i	40*	22	0
CC(C)CN1C(=O)N(c2ccc(Cl)cc2)C(C)(O)CC1(C)C (configuration not stated)	24	19	8	i	-12	.	.
CC(C)CNC(=O)[C@H]1N2C(=O)c3ccccc3C2SC1(C)C (some centres not stated)	2	3	13	i	15	.	.
CCCCNC(=O)/C(C#N)=C/c1cccnc1	44*	50	15	i	50*	35*	39*
SMILES	tim10-1 inh	tim23-1 inh	PfHsp90 set2	Rce1 inhib	TIM10 inh	tim10-1 confirm	tim10 confirm
Cc1nc(N2CCN(c3ccc(Cl)cc3)CC2)[nH]c(=O)c1C	11	13	11	i	-1	.	.
Cc1cccc(C(=O)Nc2cccc(Br)c2)c1[N+](=O)[O-]	58*	43	-19	i	65*	54*	50*
Cc1cc(C)n(S(=O)(=O)/C=C/c2ccccc2)n1	50*	28	-8	i	44*	42*	42*
Cc1ccc(-n2nc(-c3ccco3)cc2C(=O)O)cc1	6	-4	22	i	8	.	.
COc1ccc(S(=O)(=O)CCc2nnc(NC(=O)c3cccs3)s2)cc1	13	-28	-13	i	-12	.	.
NS(=O)(=O)c1ccc(CCN2C(=O)CCC2=O)cc1	4	3	11	i	-3	.	.
Cc1cccc(NC(=S)NNC(=O)c2cc3c(s2)CCC(C)C3)c1C (configuration not stated)	59*	30	-14	i	51*	39*	32*
CN(C)CCCN(C(=O)c1ccc(Cl)s1)c1nc2cc3c(cc2s1)OCO3	48*	18	28	i	42*	46*	23
O=C(CCl)N1CCN(S(=O)(=O)c2ccc3c(c2)CCC3)CC1	21	29	-10	.	20	.	.
COCCCNC(=O)c1ccc2c3c(onc13)-c1ccccc1C2=O	53*	44	-5	i	43*	42*	41*
CCOC(=O)C1CCN(C(=O)c2sc3nc(-c4ccccc4)cn3c2C)CC1	66*	41	22	i	57*	60*	52*
FC(F)(F)c1cccc(NC(=S)NNC(=S)Nc2cccc(C(F)(F)F)c2)c1	47*	40	.	i	54*	29	54*
COc1ccc(/C=C/C(=O)O)cc1S(=O)(=O)N1CCc2ccccc21	3	5	-2	i	0	.	.
CCc1nccn1S(=O)(=O)c1ccccc1[N+](=O)[O-]	50*	42	-6	i	44*	62*	57*
Cc1ccccc1-c1cc(-c2ccccc2O)n[nH]1	45*	44	-7	i	65*	14	6
Cc1ccc(-n2nc(C)c(Sc3ccccc3[N+](=O)[O-])c2N)cc1	44*	48	-24	i	44*	34*	33*
Cc1nc2ccccc2n1/N=C/c1ccc([N+](=O)[O-])o1	74*	27	-64	i	78*	72*	88*
O=C(N/N=C/c1ccco1)c1cc(-c2ccccc2)nc2ccccc12	20	32	1	i	21	.	.
O=C(CSCc1ccccc1Cl)Nc1ccc2c(c1)OCCO2	44*	44	-10	i	48*	36*	8

Assay outcomes (PubChem BioAssay)
